Here are results for 7 compounds from PubChem BioAssay (Tox21).

The structures appear in SMILES notation. A number with no mark means an inactive call. Results filed as inconclusive are left out. Activity calls are given as the source filed them. Unless noted, the call rests on the fitted dose curve; in most records, active means well fitted curve in the direction sought with a large enough effect in the repeat runs; inconclusive means weak or mixed curves; inactive means no such curve, though single readings can be large; an effect the other way counts as inactive or inconclusive.

A short description of assay [1]: qHTS assay for small molecule agonists of the p53 signaling pathway (AID 651631; calls by dose curve; further: nearly all actives have a fitted effect of over 15% in size). Put shortly: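 Stably transfected HCT-116 cells (beta-lactamase behind p53 response elements) get compounds after a 5 h settling period; 16 h later at 37 °C, FRET substrate is loaded and fluorescence read after 2 h.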
A short description of assay [2]: qHTS assay for small molecule agonists of the p53 signaling pathway - cell viability (AID 651633; calls by dose curve;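 further: p53RE-bla HCT reporter cells with a stable beta-lactamase p53 reporter; series mostly up to about 83 µM; nearly all actives have a fitted effect of over 30% in size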). In outline:
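p53RE-bla cells, seeded at 4,000 per well and rested 5 h at 37 C/5% CO2, received compounds in DMSO for 16 h at 37 C. CellTiter-Glo was then added, and luminescence was read after 30 min at room temperature to gauge cytotoxicity.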
(qHTS replaces the single test concentration by a dilution series.)

Assay [3] can be described thus: qHTS assay for small molecules that induce genotoxicity in human embryonic kidney cells expressing luciferase-tagged ATAD5 - cell viability (AID 651634; calls by dose curve; further: nearly all actives have a fitted effect of over 25% in size). Put shortly: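 Here HEK293T cells with the ATAD5 luciferase reporter are incubated with test compounds for 15.5 hr, and cytotoxicity is then gauged by measuring protease activity in live cells using fluorescence.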

Assay [4] is described as follows: qHTS assay for small molecule disruptors of the mitochondrial membrane potential (AID 720635). In outline:
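HepG2 cells (2,000/well) attached overnight at 37C, then took compound for 1 hr at 37C, 5% CO2. Mito-MPS dye was added for 30 min; fluorescence was read at 490/535 nm (monomers) and 540/590 nm (aggregates).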

Assay [5] in a line: qHTS assay to test for compound auto fluorescence at 590 nm (red) in HepG2 cells (AID 720674). In outline:
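Intrinsic compound fluorescence in the red window (Ex/Em 540/590 nm) is measured in attached HepG2 cells exposed for 1 hr, DMSO vehicle as baseline, benchmarked to Rose Bengal sodium.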

Assay [6] is described as follows: qHTS assay to test for compound auto fluorescence at 535 nm (green) in HepG2 cells (AID 720675).
Assay [7] can be described thus: qHTS assay to test for compound auto fluorescence at 460 nm (blue) in HEK293 cells (AID 720678). In outline: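 Measured: blue fluorescence (Ex 405/Em 460 nm) of compound-treated HEK293 cells, incubated overnight at 37C with 5% CO2 and scaled to triamterene equivalents.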
Assay [8] is described as follows: qHTS assay to test for compound auto fluorescence at 590 nm (red) in HEK293 cells (AID 720679). Put shortly: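 Using HEK293 cells at 2,000 per well, the screen added 23 nL of each compound after cell attachment and incubated overnight (37C, 5% CO2). The plate reader then captured red-label fluorescence, Ex/Em 540/590nm.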
The nature of assay [9]: qHTS assay to test for compound auto fluorescence at 535 nm (green) in HEK293 cells (AID 720680).
Assay [10] in a line: qHTS assay to test for compound auto fluorescence at 460 nm (blue) in HEK293 cell free culture (AID 720681). In outline:
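Test compounds were pinned into cell-free culture medium (DMEM with 10% FBS) and fluorescence was read directly at Ex/Em 405/460 nm. Signals were expressed as fluorescence equivalents of triamterene, with DMSO vehicle as control.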

Assay [11] can be described thus: qHTS assay to test for compound auto fluorescence at 535 nm (green) in HEK293 cell free culture (AID 720682). In outline: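 Using fluorescein as calibrant, autofluorescence was quantified at 485/535 nm in cell-free DMEM containing 10% FBS after pintool addition of compound or vehicle.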
Assay [12] is described as follows: qHTS assay to test for compound auto fluorescence at 590 nm (red) in HEK293 cell free culture (AID 720683). In outline: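 Tox21 10K library compounds were pinned into cell-free DMEM with 10% FBS and fluorescence was read at excitation 540 nm. Activity is expressed as Rose Bengal sodium equivalency.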
Assay [13] is described as follows: qHTS assay to test for compound auto fluorescence at 460 nm (blue) in HepG2 cell free culture (AID 720685). Put shortly: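 Cell-free plates of MEM plus 10% FBS received 23 nL compound or DMSO vehicle; blue-channel (405/460 nm) intensity scored against triamterene as reference fluorophore.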
The nature of assay [14]: qHTS assay to test for compound auto fluorescence at 535 nm (green) in HepG2 cell free culture (AID 720686).
Assay [15] can be described thus: qHTS assay to test for compound auto fluorescence at 460 nm (blue) in HepG2 cells (AID 720687). Put shortly:
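Cells (2,000/well in MEM with 10% FBS) attached overnight at 37 C, then were exposed to compound or DMSO for 1 hr at 37 C, 5% CO2. Fluorescence read at Ex/Em 405/460 nm, expressed as triamterene-equivalent signal.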

The target of assay [16] is Glucocorticoid receptor (Homo sapiens) (UniProt P04150). In words: qHTS assay to identify small molecule agonists of the glucocorticoid receptor (GR) signaling pathway (AID 720691; active means well fitted activation curve with a large enough effect in the signal ratio in the repeat runs, not every such curve was filed as active; the % refers to the signal ratio; further: potency means the concentration at half of the fitted maximal effect). Put shortly:
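Compounds in DMSO, alongside positive controls, were added to GR-bla HeLa reporter cells and incubated 18 h at 37 C; GRE-driven beta-lactamase was detected by fluorescence after 2 h with FRET substrate at room temperature.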

Assay [17] is described as follows: qHTS assay for small molecule disruptors of the mitochondrial membrane potential - cell viability (AID 720634; calls by dose curve;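 further: human HepG2 liver cancer cells; series mostly up to about 83 µM; nearly all actives have a fitted effect of over 20% in size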). Put shortly:
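Viability of HepG2 cells is scored from ATP content by luminescence; cells are exposed to compound for 1 hr at 37 C and 5% CO2, then dosed with m-MPI dye before the CellTiter-Glo reagent.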

The nature of assay [18]: qHTS assay to test for compound auto fluorescence at 590 nm (red) in HepG2 cell free culture (AID 720684). In outline: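 Readout: intrinsic compound fluorescence at 590 nm emission after 540 nm excitation, scaled to Rose Bengal sodium. Matrix was cell-free MEM with 10% FBS; DMSO vehicle wells served as control.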
The nature of assay [19]: qHTS assay for small molecules that induce genotoxicity in human embryonic kidney cells expressing luciferase-tagged ATAD5 (AID 651632). Further: nearly all actives have a fitted effect of over 15% in size. Put shortly:
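DMSO vehicle served as the control. HEK293T reporter cells, 16 hr at 37C, then 30 min Amplite at room temperature; ATAD5 induction is measured as luciferase activity.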

Assay [20] concerns the target Glucocorticoid receptor (Homo sapiens) (UniProt P04150). In words: qHTS assay to identify small molecule antagonists of the glucocorticoid receptor (GR) signaling pathway (AID 720692; active means well fitted inhibition curve with a large enough effect in the signal ratio in the repeat runs, not every such curve was filed as active; the % refers to the signal ratio). Put shortly:
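In a 1536-well cell format, compounds were added 4 h after seeding GR-bla HeLa cells, together with dexamethasone at 5 nM final; reporter activity was measured by FRET-substrate fluorescence following 18 h at 37 C.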

Sequence of Glucocorticoid receptor (Homo sapiens) (P04150 whole entry, looked up): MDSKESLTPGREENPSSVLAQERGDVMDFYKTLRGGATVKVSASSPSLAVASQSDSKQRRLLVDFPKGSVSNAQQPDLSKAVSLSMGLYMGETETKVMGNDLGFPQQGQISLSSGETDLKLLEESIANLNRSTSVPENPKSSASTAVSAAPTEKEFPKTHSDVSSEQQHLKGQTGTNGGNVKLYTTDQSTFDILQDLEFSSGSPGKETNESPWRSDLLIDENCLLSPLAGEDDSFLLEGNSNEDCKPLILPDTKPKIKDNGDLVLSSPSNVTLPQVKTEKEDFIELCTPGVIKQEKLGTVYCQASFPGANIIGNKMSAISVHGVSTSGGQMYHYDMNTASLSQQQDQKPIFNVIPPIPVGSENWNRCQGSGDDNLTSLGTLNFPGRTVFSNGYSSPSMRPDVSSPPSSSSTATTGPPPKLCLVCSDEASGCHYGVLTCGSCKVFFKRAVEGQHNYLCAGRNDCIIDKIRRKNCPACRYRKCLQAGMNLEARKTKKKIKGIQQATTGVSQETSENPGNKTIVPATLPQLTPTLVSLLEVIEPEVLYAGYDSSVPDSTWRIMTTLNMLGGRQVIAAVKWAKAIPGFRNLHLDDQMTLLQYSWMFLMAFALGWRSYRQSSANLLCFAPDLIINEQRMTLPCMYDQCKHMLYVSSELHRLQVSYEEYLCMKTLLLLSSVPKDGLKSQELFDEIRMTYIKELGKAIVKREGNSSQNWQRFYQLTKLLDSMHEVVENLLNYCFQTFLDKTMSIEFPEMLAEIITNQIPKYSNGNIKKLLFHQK

In the case of `Cc1ccc(-c2nc3ccc(C)cn3c2CC(=O)N(C)C)cc1`, the Potency entry in assay [1], in assay [2], in assay [3] and in assay [4] was “inactive” in each case. The outcome in [5], in assay [6], in assay [7], in assay [8], in assay [9] and in assay [10] was inactive. Further, the compound was called inactive in assay [11], in assay [12], in assay [13], in assay [14] and in assay [15]. For the same compound, the Potency in assay [16] is 23.9 µM (active).
For the compound `N[C@@H]1C[C@H]1c1ccccc1`, the Potency result in [1], in [2], in assay [3] and in [17] was “inactive” in each case. In addition, the compound was classed as inactive in assay [5], in assay [6], in [7], in assay [8], in assay [9] and in assay [10]. The outcome in [11], in [12], in assay [18], in [13], in assay [14] and in [15] was inactive.
In the case of `CC(C)(C)C(=O)C(Cl)Cl`, the compound was classed as inactive in assay [19], in [5], in assay [6], in assay [8], in assay [9] and in assay [10]. The compound was called inactive in [11], in [12], in [18], in assay [13], in [14] and in [15]. Further, the Potency entry in [2], in assay [3], in assay [17] and in assay [4] was “inactive” each time.
Regarding `CC(C)(O)C(Cl)(Cl)Cl`, the call in [19], in assay [5], in assay [6], in [7], in assay [8] and in [9] was inactive. Also, the compound was classed as inactive in assay [10], in assay [11], in [12], in assay [18], in assay [13] and in assay [14]. Further, the outcome in assay [15] was inactive. Moreover, the Potency result in [2], in [3], in assay [17], in assay [4] and in assay [16] was “inactive” in each case.
As for `CCOC(=O)N(C)N=O`, the result in [19], in assay [5], in assay [6], in [7], in assay [8] and in [9] was inactive. Further, the outcome in assay [10], in [11], in [18], in assay [13], in assay [14] and in assay [15] was inactive. Further, the Potency result in [2], in assay [3], in assay [17], in [4] and in [16] was “inactive” each time.
For `C[C@H](N)C(=O)c1ccccc1`, the compound was called inactive in [19], in assay [5], in [6], in [7], in assay [8] and in assay [9]. Moreover, the result in assay [10], in assay [11], in [12], in assay [18], in [13] and in [15] was inactive. In addition, the Potency result in assay [2], in assay [3], in assay [17], in assay [4], in assay [16] and in assay [20] was “inactive” throughout.
Consider `C=CC=O`, for which the Potency entry in [1], in [2], in assay [3] and in assay [16] was “inactive” in each case. For the same compound, the compound was called inactive in [5], in assay [6], in assay [7], in assay [8], in [9] and in assay [10]. Further, the result in assay [11], in assay [12], in assay [13] and in [14] was inactive.
